Compounds with a hit are over-represented: about 19% of the library has one in this group of screens.
HT1080 IDH1KD tx = kills HT-1080 cells with IDH1 knockdown | HT-1080 IDH1 knockdown viability, ATP luminescence, 48 h | Potency, µM (highest dose often 46.1 µM), without a hit: at the top dose activity, negative = toxicity, actives largely listed as cytotoxic | actives 2% (n = 360,000) | AID 686971;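 further: potency means the concentration at half of the fitted maximal effect; 0% = DMSO wells and -100% = cell-free medium wells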
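Viability of IDH1-knockdown HT-1080 fibrosarcoma cells was assessed by CellTiter-Glo after 48 h at 37 °C with titrated compound; concentration-effect curves were classified by fit quality and response size.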
DT40 TDP1 CPT = DT40-hTDP1 cell growth loss with CPT | chicken DT40 Tdp1-/-;hTDP1 cells + 20 nM CPT, ATP luminescence, 48 h | Potency, µM (series often up to 46.2 µM), for the others: top-dose activity change, negative = growth inhibition, usual class: inhibitors | actives 12% (n = 420,000) | AID 686979; further: potency means the concentration at half of the fitted maximal effect; nearly all actives have a fitted effect of over 55% in size
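Chicken DT40 Tdp1-/- cells complemented with human TDP1, 400 cells/well, exposed to compounds plus 20 nM camptothecin for at least 48 h at 37 C; viability read as ATP content by CellTiter-Glo luminescence.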
TDP1 cell noCPT = qHTS for Inhibitors of human tyrosyl-DNA phosphodiesterase 1 (TDP1): qHTS in cells in absence of CPT; AID 686978, 2013; DT40 Tdp1-/- hTDP1 cells, no CPT, ATP luminescence, 48 h; actives 15% (n = 420,000); Potency, µM (top dose mostly 46.2 µM), without a hit: top-dose activity change, negative = growth inhibition, hits mostly inhibitors; further: potency means the concentration at half of the fitted maximal effect; nearly all actives have a fitted effect of over 55% in size
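Cells were dispensed at 400 per well, compounds added by pin tool, plates incubated ≥48 hr at 37 °C, then CellTiter-Glo added for 30 min at room temperature before luminescence reading. Line: DT40 Tdp1-/- complemented with hTDP1; camptothecin omitted.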
IL-1B inflam inh = blocks inflammasome-driven IL-1 beta release. activity change, % at 57.5 µM. THP-1 LPS/ATP IL-1B secretion, AlphaLISA, 16 h; stronger effect = lower value. actives 4.7% (n = 360,000); in the data active means activity change below about -50%; inconclusive means mostly about -30% to -49%
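THP-1 cells pretreated 1 hr with compounds (up to 57.5 uM final), then stimulated with LPS (250 ng/mL final) plus ATP (1.25 mM final); secreted IL-1B measured by AlphaLISA after 16 hr, decreased signal indicating inhibition.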
HT1080-NT tox = kills 2HG-producing HT-1080-NT fibrosarcoma cells; AID 686970; HT-1080-NT fibrosarcoma viability, CellTiter-Glo ATP luminescence, 48 h; Potency, µM (titrated, usually from 46.1 µM), for inactives: at the top dose activity, negative = less viability, actives largely listed as cytotoxic; actives 1.6% (n = 360,000);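 further: NT is the 2HG producing partner of a matched IDH1 knockdown line; potency means the concentration at half of the fitted maximal effect; 0% = DMSO-treated cells and -100% = media-only wells without cells; nearly all actives have a fitted effect of over 55% in size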
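HT-1080-NT; 750 cells/well; 5% FBS RPMI; 48 h compound, 37 degrees C; CellTiter-Glo luminescence; curve fitting and curve-class assignment.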
An asterisk follows results filed as active; u = inconclusive; x = not tested or not shown; ! = a repeat was not active; [ ] = another dose, or the depositor's remark. Unless noted, the call rests on the fitted dose curve; in most records, active means well fitted curve in the direction sought with a large enough effect; inconclusive means small, poorly fitted or top-dose-only effect, or another doubt; inactive means no such curve, though single readings can be large; an effect the other way counts as inactive or inconclusive. Unless noted, on the % scale 0 is the no-effect control and ±100 the full control effect.

SMILES | HT1080 IDH1KD tx | DT40 TDP1 CPT | TDP1 cell noCPT | IL-1B inflam inh | HT1080-NT tox
Oc1cc2c(cc1O)[C@@H](c1ccccc1)CNCC2 | u | u | u | 16.6 | u
O=C(Nc1ccc(O)c(-c2nc3ccccc3o2)c1)C1(c2ccc(Br)cc2)CCCC1 | 6.1% | u | 13µM* | 2.5 | 10.3%
Cc1ccc(SC(CC(=O)c2ccc(F)cc2)C(=O)O)cc1 (configuration not stated) | -0.2% | u | 25.9µM* | -96.2* | 0.0%
Cc1ccc2c(C)c(C)c(=O)n(C)c2c1 | 12.6% | -2.7% | -3.7% | 45.9 | 8.7%
O=C(NCCN1CCOCC1)c1cccc2c1C(=O)c1ccc(N3CCCC3)cc1S2(=O)=O | 6.5% | 5.0% | -6.8% | 0.6 | 23.0%
Cc1ccc2c(c1)N(C(=O)CCC(=O)NCc1cccs1)CCO2 | x | u | -13.9% | x | x
O=[N+]([O-])c1ccc(-c2nc(Cl)c3c(n2)CCCC3)o1 | u | 9.2µM* | 16.4µM* | -93.8* | -5.5%
Cc1nc(-c2coc3cc(O)c(C)cc3c2=O)cs1 | 23.1µM* | -26.5% | u | 36.1 | 18.4µM*
COc1ccc(OC)c(CCNc2nc3ccccc3c3nc(-c4cccnc4)nn23)c1 | x | 0.5% | u | x | x
CCCNC(=O)c1ccc2c(c1)nc(C)n2-c1cccc(C)c1 | 24.5% | 16.4µM*! | u | -29.7 | 22.7%
Cn1ccnc1C(O)c1cccc(OCc2ccccc2)c1 (configuration not stated) | 8.7% | -16.8% | -27.3% | 8.3 | 7.9%
O=[N+]([O-])c1ccc(Sc2nnnn2-c2ccccc2)nc1 | 20.6µM* | 3.26µM* | 3.66µM* | -96.5* | 16.4µM*
CC1=NN(c2ccccc2)C(=O)C1(C)C | 11.4% | 5.1% | 4.5% | 16.8 | 11.3%
Cc1cc(N2CCN(c3ccc([N+](=O)[O-])c4cccnc34)CC2)c2ccccc2n1 | u | 8.2µM* | 5.8µM* | -94.4* | u
CC(C)c1ccc(/C=N/NC(=O)c2cc(-c3cccc([N+](=O)[O-])c3)n[nH]2)cc1 | 23.1µM* | u | u | 13.8 | u
CC(C)NC(=O)c1cc(C2CCCCN2C(=O)c2ccccc2)on1 (configuration not stated) | 23.2% | -9.3% | -20.5% | 30.0 | 15.0%
O=C(NCc1ccc(Cl)cc1)c1ccc2c(Cl)c3c(nc2c1)CCCC3 | x | 16.4µM* | u | x | x
O=C(N/N=C/c1ccccc1O)C(=O)N1CCCCCC1 | 8.2µM* | u | u | 163.9 | u
COc1cc(NC(=O)Nc2nc(C(N)C3CCCCC3)cs2)cc(OC)c1OC (configuration not stated) | 20.6µM* | 16.4µM* | 23.1µM* | -6.2 | -76.7%
Cc1ccc(S(=O)(=O)c2nnn3c2nc(N2CCCC(C)C2)c2cc(Cl)ccc23)cc1C (configuration not stated) | x | -3.5% | -12.4% | x | x
CC1Cc2ccccc2N1C(=O)CSc1nnc2c(n1)[nH]c1ccccc12 (configuration not stated) | -29.0% | u | 20.6µM* | 25.6 | u
CCOc1ccc(C(=O)OCC(=O)NCCCc2ccccc2)cc1 | 3.0% | u | -1.4% | 7.3 | 0.0%
Cc1ccc(C(=O)Nc2ccc(S(=O)(=O)N(Cc3ccccc3)c3ccccc3)cc2)cc1 | x | 16.4µM* | 23.1µM* | x | x
CCN1CCN(c2ccc(Cl)cc2NC(=O)c2ccc(-n3nc(C)cc3C)cc2)CC1 | u | 20.6µM* | u | -64.0* | u
O=C(c1cnsn1)N1CCOc2ccc(CN3CCOCC3)cc2C1 | x | 12.5%[9.04 µM] | -13.0% | x | x
SMILES | HT1080 IDH1KD tx | DT40 TDP1 CPT | TDP1 cell noCPT | IL-1B inflam inh | HT1080-NT tox
CCCCCCCCN1C(=O)[C@H](CC(=O)NCC23CC4CC(CC(C4)C2)C3)C[C@@]2(C(=O)OCC)CCC=C12 | u | -87.5% | 16.4µM* | -19.0 | u
COc1ccccc1N1CCN(c2ncnc3c2c(-c2ccccc2)cn3-c2cccc(C)c2)CC1 | x | 18.4µM* | u | x | x
O=C(NC1CCCCC1)c1nn2c(C(F)(F)F)cc(-c3ccco3)nc2c1Br | -0.3% | -2.2% | -18.6% | 0.1 | -9.0%
COc1ccc(CNc2nc3ccccc3c3nc(-c4ccccc4)nn23)cc1 | x | -8.5% | 11.6µM* | x | x
Brc1ccc(CN2CCN(Cc3c[nH]c4ccccc34)CC2)cc1 | 20.6µM* | 2.31µM* | 9.2µM* | u | 23.1µM*
COc1ccc(/C=C/C(=O)N(C)Cc2cccs2)cc1S(=O)(=O)N1CCOCC1 | -0.6% | -2.2% | -26.3% | 16.5 | -0.3%
O=C(NCCS(=O)(=O)N1CCN(c2ccc(F)cc2)CC1)c1ccco1 | 0.3% | 0.6% | -7.1% | -2.3 | 0.2%
COc1ccc(-c2cc(-c3cccs3)nc(OC)c2C#N)cc1OC | u | u | 29.1µM* | -8.5 | u
CSc1ccc(C2c3[nH]c4ccccc4c3CCN2C(=O)c2ccnn2C)cc1 (configuration not stated) | u | -29.7% | u | u | u
O=C(Oc1cccc2cccnc12)c1ccco1 | -15.0% | u | 20.6µM* | 33.9 | -21.3%
O=C(C1=C[C@@H](C2CCCCC2)C[C@@H](OCc2ccc(CO)cc2)O1)N1CCN(Cc2ccc3c(c2)OCO3)CC1 | u | u | 16.4µM* | -63.3* | u
Cc1ccc2nc(SCC(=O)Nc3cccc(S(=O)(=O)N(C)C)c3)[nH]c2c1 | -12.9% | u | 16.4µM* | -20.6 | -14.9%
CN(CC(=O)Nc1ccc(S(=O)(=O)N2CCCC2)cc1)Cc1ccc(Cl)cc1Cl | -13.8% | 18.4µM* | u | 9.6 | -13.6%
O=C(NCCO)c1nc(NCCO)c2ccccc2n1 | -6.1% | -1.5% | -0.8% | -6.1 | 0.9%
O=[N+]([O-])c1cccc(SSc2cccc([N+](=O)[O-])c2)c1 | 18.4µM* | 3.66µM* | 4.61µM* | u | 18.4µM*
COCCCN(C(=S)NC(=O)C12CC3CC(CC(C3)C1)C2)c1c(N)n(Cc2ccccc2)c(=O)[nH]c1=O | -16.7% | -4.0% | u | 9.8 | 0.3%
CCN1CCN(c2ncc3c(n2)CCN(Cc2ccc(Br)s2)C3)CC1 | x | 13µM* | 10.3µM* | x | x
CC(C)CC(N)c1csc(Nc2ccc(S(C)(=O)=O)cc2)n1 (configuration not stated) | -24.2% | -29.7% | -11.5% | -0.5 | -10.6%

Screens from PubChem.
